Consider 32 molecules from PubChem BioAssay (NCATS).

Results filed as inconclusive are left out. A call without a number means that no potency is given here. Active and inactive are the calls of the source. Calls come from the whole dose curve; as a rule, active = well fitted inhibition curve with a large enough effect; inconclusive = small, poorly fitted or top-dose-only effect; inactive = no such curve, though single readings can be large or run the other way.
Potency is the fitted concentration of half-maximal effect.

A short description of the assay: S16 Schwann cell PMP22 intronic element firefly luciferase assay (AID 624032). Note: nearly all actives have a fitted effect of over 30% in size. As to conditions: S16 rat Schwann cells, PMP22 element FLuc, 24 h; series mostly up to 57.5 µM. The procedure, abridged: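 Luciferase reporter of PMP22 intronic-element expression in stably transfected S16 rat Schwann cells, read by ONE-Glo luminescence after 24 h compound exposure at 37 C. Activity scaled between DMSO (0%) and positive-control PTC124; concentration-effect curves quality-classified.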
Regarding `CC(=O)N(O)CCCCCNC(=O)CCC(=O)N(O)CCCCCNC(=O)CCC(=O)N(O)CCCCCN`, the Potency entry is “inactive”.

Consider `CCOC(=O)c1cccc(N)c1`, for which the Potency result was “inactive”. The figure for `CN1C(CCl)Nc2cc(Cl)c(S(N)(=O)=O)cc2S1(=O)=O` (configuration not stated) is 0.161 µM (active); for `CC[N+](CC)(CCNC(=O)C(=O)NCC[N+](CC)(CC)Cc1ccccc1Cl)Cc1ccccc1Cl` it is “inactive”. Consider `CCCCC(CC)CN=C(N)NC(N)=NCCCCCCN=C(N)NC(N)=NCC(CC)CCCC` (configuration not stated), for which the Potency is 25.6 µM (active). In the case of `CN1CCN(C(c2ccccc2)c2ccccc2)CC1`, the Potency result is “inactive”. For `NCCC(O)(P(=O)(O)O)P(=O)(O)O` the value was “inactive”; for `CCCCN1CCCC1C(=O)Nc1c(C)cc(C)cc1C` (configuration not stated), “inactive”; for `CCC(C(=O)OCCN(CC)CC)c1ccccc1` (configuration not stated), “inactive”.

As for `COc1ccc(CN2CCN(C(c3ccc(F)cc3)c3ccc(F)cc3)CC2)c(OC)c1OC`, the Potency was 10.2 µM (active). For `Cc1c(C)n(CCN(C)C)c2ccc(C(=O)OCCN(C)C)cc12` the value was 32.2 µM (active); for `OCc1ccccc1O`, “inactive”. For `Cc1c(F)c(N2CCNC(C)C2)cc2c1c(=O)c(C(=O)O)cn2C1CC1` (configuration not stated) the value was “inactive”; for `Cc1cc(O)c(C(C)C)cc1Cl`, “inactive”; for `CCn1cc(C(=O)O)c(=O)c2cnc(N3CCCC3)nc21`, “inactive”. The entry for `NC(CO)(CO)CO` is “inactive”; for `CN=C(NC#N)NCCSCc1csc(N=C(N)N)n1` it is “inactive”; for `CCCCOc1cc(C(=O)NCCN(CC)CC)c2ccccc2n1` it is “inactive”.

As for `O=C(O)CNC(=O)c1ccccc1`, the Potency result was “inactive”. The entry for `Cc1cccn2c(=O)c(-c3nnn[nH]3)cnc12` is “inactive”; for `Nc1ccc(C(=O)Nc2ccccc2N)cc1` it is “inactive”; for `Cc1c(C(N)=O)cc([N+](=O)[O-])cc1[N+](=O)[O-]` it is “inactive”. For `COC(=O)[C@@H]1CC2=CC(=O)CC[C@]2(C)[C@@]23O[C@@H]2C[C@@]2(C)[C@@H](CC[C@@]24CCC(=O)O4)[C@H]13` the value was “inactive”; for `c1ccc(CNCCNCc2ccccc2)cc1`, “inactive”. For `CCOc1ccc(NC(=O)CC(C)O)cc1` (configuration not stated) the value was “inactive”; for `OC(CCN1CCCCC1)(c1ccccc1)c1ccccc1`, “inactive”.

With `NCCc1ccn[nH]1`, the Potency entry is “inactive”. The entry for `CCN(CC)CCNC(=O)COc1ccc(Cl)cc1` is “inactive”; for `O=C(CCN1CCC(c2ccccc2)C1)c1ccc2c(c1)OCCO2` (configuration not stated) it is 25.6 µM (active). Regarding `Cc1c(N(C)CS(=O)(=O)O)c(=O)n(-c2ccccc2)n1C`, the Potency entry was “inactive”. The entry for `O=C(COc1ccc(Cl)cc1)N1CCN(Cc2ccc3c(c2)OCO3)CC1` is “inactive”; for `CCN1CCN(c2cc3c(cc2F)c(=O)c(C(=O)O)cn3C2CC2)CC1` it is “inactive”.
